# Laboratory results: paper PMC7862700, “An all-to-all approach to the identification of sequence-specific readers for epigenetic DNA modifications on cytosine”
# Legend:
# Assay in all cases: DAPPL (digital affinity profiling via proximity ligation, sequencing); 10 mM Tris-HCl pH 7.5, 50 mM NaCl, 1 mM DTT, 4% glycerol, room temperature, 30 min; GST-TFs on glutathione beads, 16-mer random dsDNA library, 0.1% formaldehyde crosslink after washing; high values mean tight binding
# Conditions in all cases: protein: recombinant; tags: N-terminal GST; dsDNA, one strand shown
# ETV1 = ETV1 (Homo sapiens, UniProt P50549 1-477)
# Chain of ETV1 (P50549 whole entry, the tested form may be a part): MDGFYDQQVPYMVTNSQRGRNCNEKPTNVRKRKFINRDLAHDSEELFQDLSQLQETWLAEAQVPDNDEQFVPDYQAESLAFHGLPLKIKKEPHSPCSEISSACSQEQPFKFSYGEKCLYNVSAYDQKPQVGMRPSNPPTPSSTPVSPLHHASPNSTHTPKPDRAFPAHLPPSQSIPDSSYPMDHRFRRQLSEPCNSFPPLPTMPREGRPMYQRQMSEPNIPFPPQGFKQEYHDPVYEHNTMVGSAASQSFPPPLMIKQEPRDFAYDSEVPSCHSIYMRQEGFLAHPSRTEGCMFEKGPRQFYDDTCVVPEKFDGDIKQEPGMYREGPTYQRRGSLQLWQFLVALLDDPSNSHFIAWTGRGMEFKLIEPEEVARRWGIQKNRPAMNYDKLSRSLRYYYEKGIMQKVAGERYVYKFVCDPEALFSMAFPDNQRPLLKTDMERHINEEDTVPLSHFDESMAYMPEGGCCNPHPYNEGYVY
# Outline: (§1)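 Human transcription factors carrying a GST fusion were produced in yeast, bound to glutathione beads, tagged with DNA barcodes and pooled together with a tag-only sample. Each pool was held with 200 nmole of a random double-stranded 16-mer DNA library in Tris/NaCl/DTT/glycerol buffer for 30 min at room temperature, then washed, crosslinked in 0.1% formaldehyde, proximity-ligated with BsaI/T4 ligase (1 h, 37 °C), PCR-amplified and sequenced on an Illumina NextSeq500. Binding signal is the read frequency of each hexamer for a given factor divided by its frequency in the tag-only sample.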
# ERF = molecular target: T1, ERF (Homo sapiens, UniProt P50548 1-548)
# T1 sequence: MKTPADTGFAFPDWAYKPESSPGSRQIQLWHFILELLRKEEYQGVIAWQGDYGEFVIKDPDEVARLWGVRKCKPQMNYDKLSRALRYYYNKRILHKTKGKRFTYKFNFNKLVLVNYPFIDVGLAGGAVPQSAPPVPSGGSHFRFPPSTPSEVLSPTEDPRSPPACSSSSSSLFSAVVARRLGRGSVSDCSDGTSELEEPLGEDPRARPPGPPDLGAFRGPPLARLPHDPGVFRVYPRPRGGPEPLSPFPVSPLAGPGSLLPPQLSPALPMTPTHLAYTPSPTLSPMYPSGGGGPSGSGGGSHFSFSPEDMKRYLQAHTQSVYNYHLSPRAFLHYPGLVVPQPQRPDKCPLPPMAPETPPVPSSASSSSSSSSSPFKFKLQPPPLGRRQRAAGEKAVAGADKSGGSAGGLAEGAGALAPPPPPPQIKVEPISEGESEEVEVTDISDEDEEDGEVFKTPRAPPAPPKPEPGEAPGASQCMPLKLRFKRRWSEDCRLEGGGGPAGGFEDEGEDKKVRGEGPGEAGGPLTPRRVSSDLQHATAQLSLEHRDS
# Outline: as §1
# ETV3L = molecular target: T2, ETV3L (Homo sapiens, UniProt Q6ZN32 1-361)
# T2 sequence: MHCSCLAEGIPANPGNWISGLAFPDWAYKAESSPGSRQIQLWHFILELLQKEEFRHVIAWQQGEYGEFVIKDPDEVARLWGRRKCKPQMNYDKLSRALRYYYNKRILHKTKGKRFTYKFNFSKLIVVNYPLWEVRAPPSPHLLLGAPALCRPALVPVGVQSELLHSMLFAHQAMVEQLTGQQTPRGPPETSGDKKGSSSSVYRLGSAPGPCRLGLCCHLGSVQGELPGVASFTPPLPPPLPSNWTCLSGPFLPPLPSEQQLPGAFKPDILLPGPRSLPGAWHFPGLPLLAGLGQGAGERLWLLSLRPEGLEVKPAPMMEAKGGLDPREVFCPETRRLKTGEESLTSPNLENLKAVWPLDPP
# Outline: as §1
# ETS2 = molecular target: T3, ETS2 (Homo sapiens, UniProt P15036 1-469)
# T3 sequence: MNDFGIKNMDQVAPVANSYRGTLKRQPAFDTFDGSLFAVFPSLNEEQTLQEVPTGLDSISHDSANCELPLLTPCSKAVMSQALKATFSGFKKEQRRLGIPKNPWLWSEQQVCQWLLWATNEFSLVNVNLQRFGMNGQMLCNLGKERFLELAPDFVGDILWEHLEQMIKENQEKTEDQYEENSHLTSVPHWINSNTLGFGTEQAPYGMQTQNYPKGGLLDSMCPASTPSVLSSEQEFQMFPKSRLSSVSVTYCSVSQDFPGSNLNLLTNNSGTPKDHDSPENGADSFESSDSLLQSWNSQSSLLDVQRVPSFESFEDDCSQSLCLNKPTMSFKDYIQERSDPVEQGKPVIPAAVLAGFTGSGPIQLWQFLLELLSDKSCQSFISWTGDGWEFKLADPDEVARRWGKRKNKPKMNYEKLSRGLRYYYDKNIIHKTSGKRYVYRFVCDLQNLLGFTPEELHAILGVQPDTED
# Outline: as §1
# SPDEF = molecular target: T4, SPDEF (Homo sapiens, UniProt O95238 1-335)
# T4 sequence: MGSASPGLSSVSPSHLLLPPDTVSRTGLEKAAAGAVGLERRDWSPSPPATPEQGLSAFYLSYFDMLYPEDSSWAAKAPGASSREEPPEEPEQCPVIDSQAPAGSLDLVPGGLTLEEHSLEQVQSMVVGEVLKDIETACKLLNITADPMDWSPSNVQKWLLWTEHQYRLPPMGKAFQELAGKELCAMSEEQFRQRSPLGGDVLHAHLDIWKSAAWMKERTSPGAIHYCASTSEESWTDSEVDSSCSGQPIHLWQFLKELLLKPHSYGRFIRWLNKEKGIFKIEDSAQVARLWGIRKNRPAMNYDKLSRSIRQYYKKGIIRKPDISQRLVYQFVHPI
# Outline: as §1
# ETV7 = molecular target: T5, ETV7 (Homo sapiens, UniProt Q9Y603 1-341)
# T5 sequence: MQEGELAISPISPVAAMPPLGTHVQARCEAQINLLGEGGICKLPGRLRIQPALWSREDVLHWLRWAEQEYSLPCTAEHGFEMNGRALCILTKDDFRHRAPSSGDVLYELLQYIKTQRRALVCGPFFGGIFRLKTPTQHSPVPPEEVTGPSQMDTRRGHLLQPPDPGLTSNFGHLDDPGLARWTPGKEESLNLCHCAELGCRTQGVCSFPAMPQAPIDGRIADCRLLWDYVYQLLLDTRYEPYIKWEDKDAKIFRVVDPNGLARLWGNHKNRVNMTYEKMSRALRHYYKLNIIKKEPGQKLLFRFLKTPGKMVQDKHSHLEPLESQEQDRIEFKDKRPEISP
# Outline: as §1
# ELF5 = molecular target: T6, ELF5 (Homo sapiens, UniProt Q9UKW6-2 1-255)
# T6 sequence: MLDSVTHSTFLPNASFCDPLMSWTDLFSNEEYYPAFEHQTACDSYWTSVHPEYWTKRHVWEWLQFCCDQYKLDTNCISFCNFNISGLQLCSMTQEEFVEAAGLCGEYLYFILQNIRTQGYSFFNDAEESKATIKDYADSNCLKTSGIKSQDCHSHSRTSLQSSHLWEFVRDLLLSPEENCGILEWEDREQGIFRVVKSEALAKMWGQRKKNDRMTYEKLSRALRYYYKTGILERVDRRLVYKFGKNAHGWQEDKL
# Outline: as §1
# ETV3 = molecular target: T7, ETV3 (Homo sapiens, UniProt P41162-2 1-143)
# T7 sequence: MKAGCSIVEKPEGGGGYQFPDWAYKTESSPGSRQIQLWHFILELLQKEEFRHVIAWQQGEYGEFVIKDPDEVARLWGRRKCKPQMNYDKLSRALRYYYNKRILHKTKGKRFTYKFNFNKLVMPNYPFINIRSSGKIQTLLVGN
# Outline: as §1
# ETV6 = ETV6 (Homo sapiens, UniProt P41212 1-452)
# Chain of ETV6 (P41212 whole entry): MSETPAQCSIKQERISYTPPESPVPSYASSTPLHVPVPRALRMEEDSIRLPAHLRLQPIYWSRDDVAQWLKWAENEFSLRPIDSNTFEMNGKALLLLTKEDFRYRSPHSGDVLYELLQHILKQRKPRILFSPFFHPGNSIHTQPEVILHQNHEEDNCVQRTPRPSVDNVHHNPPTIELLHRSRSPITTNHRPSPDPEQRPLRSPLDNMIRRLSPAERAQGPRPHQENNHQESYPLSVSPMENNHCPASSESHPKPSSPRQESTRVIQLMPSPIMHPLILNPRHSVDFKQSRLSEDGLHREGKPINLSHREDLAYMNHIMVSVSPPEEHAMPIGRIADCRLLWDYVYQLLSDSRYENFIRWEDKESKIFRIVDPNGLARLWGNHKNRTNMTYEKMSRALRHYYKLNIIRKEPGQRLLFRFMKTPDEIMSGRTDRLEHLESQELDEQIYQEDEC
# Outline: as §1
sequence,measurement,setting,value
TGCTGG,binding signal,ETV1,"1.08 fold enrichment (6-mer frequency, TF over GST control)"
same,binding signal,ERF,"1.2 fold enrichment (6-mer frequency, TF over GST control)"
same,binding signal,ETV3L,"1.22 fold enrichment (6-mer frequency, TF over GST control)"
same,binding signal,ETS2,"1.07 fold enrichment (6-mer frequency, TF over GST control)"
same,binding signal,SPDEF,"1.15 fold enrichment (6-mer frequency, TF over GST control)"
same,binding signal,ETV7,"1.13 fold enrichment (6-mer frequency, TF over GST control)"
same,binding signal,ELF5,"1.07 fold enrichment (6-mer frequency, TF over GST control)"
same,binding signal,ETV3,"1.11 fold enrichment (6-mer frequency, TF over GST control)"
same,binding signal,ETV6,"1.06 fold enrichment (6-mer frequency, TF over GST control)"
